Records with an inconclusive call do not appear. Where a call stands in place of a potency, no number is given. Activity calls are given as the source filed them. Unless noted, the call rests on the fitted dose curve; in most records, active means well fitted curve in the direction sought with a large enough effect in the repeat runs; inconclusive means weak or mixed curves; inactive means no such curve, though single readings can be large; an effect the other way counts as inactive or inconclusive.
Legend:
[1] = biological target: Thyrotropin receptor (Homo sapiens) (UniProt P16473); assay: qHTS assay to identify small molecule antagonists of the thyroid stimulating hormone receptor (TSHR) signaling pathway (AID 1259385; calls by dose curve; further: nearly all actives have a fitted effect of over 20% in size; further: potency means the concentration at half of the fitted maximal effect)
Thyrotropin receptor (Homo sapiens), sequence (P16473 whole entry, looked up): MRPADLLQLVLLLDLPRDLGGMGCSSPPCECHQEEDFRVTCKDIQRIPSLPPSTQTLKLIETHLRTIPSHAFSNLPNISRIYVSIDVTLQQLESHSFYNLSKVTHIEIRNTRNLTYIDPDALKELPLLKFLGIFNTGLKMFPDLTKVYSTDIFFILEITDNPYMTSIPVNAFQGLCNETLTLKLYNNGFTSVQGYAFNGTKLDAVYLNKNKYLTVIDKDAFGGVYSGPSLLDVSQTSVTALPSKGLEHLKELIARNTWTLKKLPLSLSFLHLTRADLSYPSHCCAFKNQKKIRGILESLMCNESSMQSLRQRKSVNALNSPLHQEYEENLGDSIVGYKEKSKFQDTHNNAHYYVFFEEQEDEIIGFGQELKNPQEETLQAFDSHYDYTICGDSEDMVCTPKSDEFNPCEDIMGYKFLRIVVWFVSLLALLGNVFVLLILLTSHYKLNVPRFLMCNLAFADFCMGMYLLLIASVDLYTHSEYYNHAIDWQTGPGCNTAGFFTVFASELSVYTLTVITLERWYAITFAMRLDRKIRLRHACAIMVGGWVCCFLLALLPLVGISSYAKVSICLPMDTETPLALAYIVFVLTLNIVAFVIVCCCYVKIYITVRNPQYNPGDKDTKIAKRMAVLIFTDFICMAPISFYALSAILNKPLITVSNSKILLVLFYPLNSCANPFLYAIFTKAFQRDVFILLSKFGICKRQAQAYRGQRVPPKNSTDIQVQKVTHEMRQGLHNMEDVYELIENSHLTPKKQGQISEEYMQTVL
In short: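 Antagonist mode: compound-treated TSHR-expressing HEK293 cells were stimulated with 1.5 ng/mL TSH (final) in presence of Ro20-1724 for 30 min at RT. HTRF cAMP detection after 1 h; each compound tested at 15 concentrations, triplicate.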

[2] = qHTS assay to identify small molecule agonists of the estrogen receptor alpha (ER-alpha) signaling pathway in the presence of an antagonist - cell viability counter screen (AID 1259386);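 further: cells exposed to compounds for 22 h at 37 °C before the viability read; nearly all actives have a fitted effect of over 30% in size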; further: potency means the concentration at half of the fitted maximal effect
In short: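 Viability counter screen using VM7Luc4E2 (full-length ER-alpha, four ERE-luciferase). The cells were treated with compounds alongside ICI-182,780 10.0nM for 22hr, and live-cell protease fluorescence was quantified with CellTiter-Fluor.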

[3] = biological target: Progesterone receptor (Homo sapiens) (UniProt P06401); assay: qHTS assay to identify small molecule agonists of the progesterone receptor (PR) signaling pathway (AID 1346784; calls by dose curve; further: nearly all actives have a fitted effect of over 30% in size; further: potency means the concentration at half of the fitted maximal effect)
Progesterone receptor (Homo sapiens), sequence (P06401 whole entry, looked up): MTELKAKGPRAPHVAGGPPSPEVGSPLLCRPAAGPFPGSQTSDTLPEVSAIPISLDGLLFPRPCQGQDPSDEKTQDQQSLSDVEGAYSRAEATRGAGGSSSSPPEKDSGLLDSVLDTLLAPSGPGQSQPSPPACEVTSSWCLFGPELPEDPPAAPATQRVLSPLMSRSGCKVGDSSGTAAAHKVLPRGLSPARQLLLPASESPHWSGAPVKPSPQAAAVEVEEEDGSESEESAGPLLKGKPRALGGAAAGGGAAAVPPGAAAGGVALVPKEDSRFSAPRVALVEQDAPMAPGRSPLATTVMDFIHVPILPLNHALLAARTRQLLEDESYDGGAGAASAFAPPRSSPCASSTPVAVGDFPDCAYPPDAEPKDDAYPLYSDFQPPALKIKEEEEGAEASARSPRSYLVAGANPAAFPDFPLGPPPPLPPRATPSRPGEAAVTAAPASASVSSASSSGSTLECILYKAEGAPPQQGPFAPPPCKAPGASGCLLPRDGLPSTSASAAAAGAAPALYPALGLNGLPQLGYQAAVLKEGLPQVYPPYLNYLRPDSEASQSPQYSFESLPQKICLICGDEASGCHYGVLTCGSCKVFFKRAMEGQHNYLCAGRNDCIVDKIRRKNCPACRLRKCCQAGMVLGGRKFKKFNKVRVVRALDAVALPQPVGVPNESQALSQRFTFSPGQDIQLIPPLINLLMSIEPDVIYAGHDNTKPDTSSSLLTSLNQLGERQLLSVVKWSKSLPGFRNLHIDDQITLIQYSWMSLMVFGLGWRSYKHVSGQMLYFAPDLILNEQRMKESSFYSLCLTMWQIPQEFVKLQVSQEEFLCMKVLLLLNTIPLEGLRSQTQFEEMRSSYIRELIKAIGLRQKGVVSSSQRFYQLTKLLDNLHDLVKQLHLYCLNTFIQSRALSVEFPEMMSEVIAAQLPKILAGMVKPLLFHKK
In short: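 Using charcoal-stripped serum (2%) to limit endogenous steroids, PR-UAS-bla HEK 293T cells received compounds for 16 hr at 37C after 6 hr plating; beta-lactamase FRET fluorescence was recorded following 2 hr substrate loading at room temperature.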

[4] = qHTS assay to identify small molecule antagonists of the TGF-beta/Smad signaling pathway - cell viability counter screen (AID 1346824); further: nearly all actives have a fitted effect of over 50% in size
In short: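 Cytotoxicity counter-screen run in the same wells as the beta-lactamase Smad reporter read: CellTiter-Glo luminescence after 30 min at room temperature. HEK 293T SBE-bla cells had 5 hr compound exposure at 37 C with TGF-beta1 (0.25 ng/mL stock).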

[5] = qHTS assay to identify small molecule agonists of the TGF-beta/Smad signaling pathway - cell viability counter screen (AID 1346829); further: top concentration of the series differs between compounds; nearly all actives have a fitted effect of over 45% in size
In short: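 SBE-bla HEK 293T cells plated overnight, compound exposure 5 hr at 37 C. Viability read in the same wells by CellTiter-Glo luminescence after 30 min at room temperature, following the beta-lactamase read.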

[6] = biological target: Progesterone receptor (Homo sapiens) (UniProt P06401); assay: qHTS assay to identify small molecule antagonists of the progesterone receptor (PR) signaling pathway (AID 1346795; active means well fitted inhibition curve with a large enough effect in the signal ratio in the repeat runs, not every such curve was filed as active; the % refers to the signal ratio; further: potency means the concentration at half of the fitted maximal effect)
In short: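 Inhibition of R5020-induced (1 nM final) beta-lactamase reporter signal in PR-UAS-bla HEK293T cells was scored by FRET fluorescence after overnight (16 hr) compound treatment.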

[7] = qHTS assay to identify small molecule antagonists of the progesterone receptor (PR) signaling pathway - cell viability counter screen (AID 1346798); further: nearly all actives have a fitted effect of over 50% in size; further: potency means the concentration at half of the fitted maximal effect
In short: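 ATP content as viability readout: CellTiter-Glo luminescence, 30 min room temperature, in PR-UAS-bla HEK293T cells after 16 hr compound/R5020 treatment at 37C and 5% CO2.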

[8] = qHTS assay to identify small molecule agonists of the TGF-beta/Smad signaling pathway (AID 1346859; active means well fitted activation curve with a large enough effect in the signal ratio in the repeat runs, not every such curve was filed as active; the % refers to the signal ratio; further: series mostly up to about 77 µM)
In short: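 Stable Smad binding element-beta-lactamase HEK 293T cells; 5 hr compound exposure at 37 C under 5% CO2; 2 hr room-temperature substrate step; fluorescence excited at 405 nm, collected at 460 nm and 530 nm.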

[9] = biological target: Thyrotropin-releasing hormone receptor (Homo sapiens) (UniProt P34981); assay: qHTS assay to identify small molecule antagonists of the thyrotropin-releasing hormone receptor (TRHR) signaling pathway (AID 1346877; active means well fitted inhibition curve with a large enough effect in the repeat runs, not every such curve was filed as active; further: series mostly up to about 51 µM)
Thyrotropin-releasing hormone receptor (Homo sapiens), sequence (P34981 whole entry, looked up): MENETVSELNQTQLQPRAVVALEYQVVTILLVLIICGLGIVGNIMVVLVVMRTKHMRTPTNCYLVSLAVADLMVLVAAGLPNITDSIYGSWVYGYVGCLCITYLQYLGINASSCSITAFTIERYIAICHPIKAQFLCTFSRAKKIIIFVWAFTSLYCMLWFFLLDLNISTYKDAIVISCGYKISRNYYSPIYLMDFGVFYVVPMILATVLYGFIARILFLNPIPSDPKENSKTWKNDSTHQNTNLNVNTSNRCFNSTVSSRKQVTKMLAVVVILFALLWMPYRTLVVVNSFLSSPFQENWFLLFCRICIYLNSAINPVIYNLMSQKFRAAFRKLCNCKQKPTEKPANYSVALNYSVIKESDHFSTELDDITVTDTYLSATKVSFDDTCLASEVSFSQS
In short: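 Following an 18 h incubation at 37 °C and a 2 h calcium dye load, TRHR-HEK293 cells were exposed to compound (5 min, room temperature) and challenged with TRH, 1 nM final.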

[10] = qHTS assay to identify small molecule agonists of the progesterone receptor (PR) signaling pathway - cell viability counter screen (AID 1346799; calls by dose curve; further: nearly all actives have a fitted effect of over 45% in size; further: potency means the concentration at half of the fitted maximal effect)
In short: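 Cytotoxicity in PR-bla HEK293T cells: 16 h compound, 37C; CellTiter-Glo added post-FRET read; luminescence after 30 min RT.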

Compound | Potency [1] | Potency [2] | Potency [3] | Potency [4] | Potency [5] | Potency [6] | Potency [7] | Potency [8] | outcome [9] | Potency [10]
C/C=C\C/C=C/CCCCCCCCOC(C)=O | inactive | inactive | inactive | inactive | inactive |  |  |  |  | 
O=C(O)CCc1nc(-c2ccccc2)c(-c2ccccc2)o1 | inactive | inactive | inactive | inactive | inactive | inactive | inactive | inactive | inactive | 
CCOC(=O)c1ccc(O)c(O)c1 | inactive | inactive | inactive | inactive | inactive | inactive | inactive | inactive |  | 
Cc1ccco1 | inactive | inactive | inactive | inactive | inactive |  | inactive | inactive | inactive | inactive
CN1CCCC(n2nc(Cc3ccc(Cl)cc3)c3ccccc3c2=O)CC1 (configuration not stated) | 26.6 µM (active) | 11.9 µM (active) | inactive | inactive | inactive |  | 26.6 µM (active) | inactive | inactive | 13.3 µM (active)
CCOC(=O)c1ccc(I)cc1 | inactive | inactive | 5.5 µM (active) | inactive | inactive | inactive | inactive | inactive | inactive | 
CCCCCCCC/C=C\CCCCCCCCO | inactive | inactive | inactive | inactive |  |  | inactive | inactive |  | inactive
CC1(C)S[C@@H]2[C@H](NC(=O)C(c3ccccc3)S(=O)(=O)O)C(=O)N2[C@H]1C(=O)O (some centres not stated) | inactive | inactive | inactive | inactive | inactive | inactive |  | inactive | inactive | inactive
Brc1cc(Br)c(Oc2cc(Br)c(Br)cc2Br)cc1Br | inactive | inactive | inactive | inactive | inactive | inactive |  |  | inactive | 
O=C1Cc2cc(Cl)ccc2N1 | inactive | inactive | inactive | inactive |  | inactive | inactive | inactive | inactive | inactive
C[C@]12CC[C@@H]3c4ccc(O)cc4CC[C@H]3[C@@H]1CC[C@@H]2OC(=O)CCC1CCCC1 | inactive | inactive | inactive | inactive | inactive | 0.386 µM (active) |  | inactive |  | 
CC(C)Nc1cccnc1N1CCN(C(=O)c2cc3cc(NS(C)(=O)=O)ccc3[nH]2)CC1 | inactive | inactive | inactive | inactive | inactive |  |  |  |  | inactive
CCCCC(CC)COP(=O)(O)O (configuration not stated) | inactive | inactive | inactive | inactive | inactive |  |  | inactive |  | inactive
Cc1ccc(C(C)(C)O)cc1 | inactive | inactive | inactive | inactive | inactive |  | inactive | inactive |  | inactive
CN1CCCC(CC2c3ccccc3Sc3ccccc32)C1 (configuration not stated) | 29.8 µM (active) | inactive | inactive | inactive | inactive |  | 18.8 µM (active) | inactive |  | 18.8 µM (active)
O=C(Cn1ccnc1[N+](=O)[O-])NCCO | inactive | inactive | inactive | inactive |  | inactive | inactive | inactive | inactive | inactive
Oc1ccc(Cl)c2cccnc12 | inactive | inactive | inactive | inactive | inactive | 3.76 µM (active) |  |  |  | 
Nc1nnc(-c2ccc([N+](=O)[O-])o2)o1 | inactive | 61.1 µM (active) | inactive | inactive |  |  |  | inactive |  | 

Compound | Potency [1] | Potency [2] | Potency [3] | Potency [4] | Potency [5] | Potency [6] | Potency [7] | Potency [8] | outcome [9] | Potency [10]
O=C(OC(=O)c1ccccc1)c1ccccc1 | inactive | inactive | inactive | inactive |  | inactive | inactive |  | inactive | inactive
CCCCCCCCN | inactive | inactive | inactive | inactive |  | inactive | inactive | inactive | inactive | inactive
CS(=O)(=O)c1ccc(-c2cn3ccccc3n2)cc1 | inactive | inactive | inactive | inactive | inactive |  | 29.8 µM (active) |  | inactive | 
COc1ccccc1N1CCN(CC(O)COc2cccc3ccccc23)CC1 (configuration not stated) | inactive | inactive | inactive | inactive | inactive |  |  | inactive |  | 33.5 µM (active)
CCn1cc(C(=O)O)c(=O)c2cc(F)c(N3CCNCC3)cc21 | inactive | inactive | inactive | inactive |  | inactive | inactive | inactive | inactive | inactive
CN1C(=O)c2ccccc2C1=O | inactive | inactive | 1.09 µM (active) | inactive | inactive |  |  | inactive | inactive | 
O=C(O)c1cccc(-c2noc(-c3ccccc3F)n2)c1 | inactive | inactive | inactive |  |  | inactive |  |  | inactive | 
CCCC(=O)C(=O)O | inactive | inactive | inactive | inactive | inactive |  | inactive | inactive | inactive | inactive
N#CCCN(CCO)CCO | inactive | inactive | inactive | inactive |  |  | inactive |  | inactive | inactive
CCC(C)COC(=O)CC(C)C (configuration not stated) | inactive | inactive | inactive | inactive | inactive |  | 9.69 µM (active) | inactive | inactive | 
CCCCCCNC(=O)n1cc(F)c(=O)[nH]c1=O | inactive | inactive | inactive | inactive | inactive |  | inactive | inactive | inactive | inactive
O=C(O)c1ccc(OCCCOc2ccc(C(=O)O)cc2)cc1 | inactive | inactive | inactive | inactive |  | inactive | inactive | inactive | inactive | inactive
Oc1cccc(Nc2ccccc2)c1 | inactive | inactive | inactive | inactive | inactive | 20.2 µM (active) |  | inactive | inactive | 
O=C1c2ccccc2C(=O)c2c(O)c(O)cc(O)c21 | inactive | 30.6 µM (active) | inactive | inactive | inactive | inactive | inactive | inactive |  | 
Cc1c(C)c2c(c(C)c1OC(=O)CCC(=O)OCCO)CC[C@@](C)(CCC[C@H](C)CCC[C@H](C)CCCC(C)C)O2 | inactive | inactive |  | inactive | inactive | 26.6 µM (active) |  | inactive | inactive | 
O=C1c2ccccc2C(=O)C1c1nc2ccccc2c(Br)c1O | inactive | inactive |  | inactive | inactive | inactive | inactive |  | inactive | inactive
CCOC(=O)c1ccc(C#Cc2ccc3c(c2)C(C)(C)CCS3)nc1 | inactive | inactive |  | inactive | inactive |  |  |  | inactive | 
